HCV inhibitor = inhibitors of hepatitis C virus infection; Huh7.5.1 HCVcc-Cre infection, luciferase reporter, 44 h; Potency, µM (highest dose often 41.8 µM), inactives show at the top dose activity change, negative = inhibition, actives largely listed as inhibitors; hit rate 3.4% among 340,000; AID 651820; active = well fitted inhibition curve with a large enough effect; inconclusive = small, poorly fitted or top-dose-only effect, or another doubt; inactive = no such curve, though single readings can be large or run the other way; also: potency is read from the fitted curve at half-maximal effect; % is scaled to controls: 0 for no effect and ±100 for the full control effect
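Antiviral activity was scored by luciferase reporter output from cells infected with HCVcc-Cre (~0.5 moi) in presence of compound, 44 h infection period, cells seeded 1,000/well 4 h prior.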
FMDV antiviral = blocks foot and mouth disease virus. FMDV antiviral cell-based qHTS. AID 1159524. hit rate 1.2% among 410,000. Potency, µM (doses to about 57.9 µM), for the others: at the highest dose activity change, negative = inhibition, usual class: inhibitors; calls by dose curve; tested in HEK293T cells; also: read-out not given here; potency is read from the fitted curve at half-maximal effect; % is scaled to controls: 0 for no effect and ±100 for the full control effect; nearly all actives have a fitted effect of over 45% in size
Shiga inhibitor = inhibitors of Shiga toxin in Vero cells | Vero cells, Shiga toxin protein synthesis inhibition reporter | inhibition, % at 38.7 µM | hit rate 9.2% among 290,000 | AID 2315; in the data active = inhibition mostly above about 28%, no sharp cut-off; inactive = mostly below about 43%; also: 0% is about no effect
LASV entry inh = inhibitors of Lassa virus binding or cell entry; Lassa virus pseudotype entry inhibition, cell reporter; Potency, µM (highest dose often 37.9 µM), for the others: top-dose activity change, negative = inhibition, hits mostly inhibitors; hit rate 1.2% among 300,000; AID 540256; calls by dose curve; tested in HEK293 cells; also: potency is read from the fitted curve at half-maximal effect; % is scaled to controls: 0 for no effect and ±100 for the full control effect; nearly all actives have a fitted effect of over 50% in size
CHX counter = counter-screen for Shiga toxin inhibitors: cycloheximide protein synthesis inhibition. cell reporter, cycloheximide protein synthesis inhibition counterscreen. max response, %. hit rate 12% among 300,000; in the data active = max response mostly above about 13%, no sharp cut-off; inactive = mostly below about 14%; also: read at 38.3 µM for the half of the compounds with a filed dose; 0% is about no effect
MARV entry inh = inhibitors of Marburg virus binding or cell entry | Marburg virus pseudotyped entry inhibition, cell reporter | Potency, µM (doses to about 37.8 µM), inactives show at the highest dose activity change, negative = inhibition, usual class: inhibitors | hit rate 1.8% among 300,000 | AID 540276; calls by dose curve; tested in HEK293 cells; also: potency is read from the fitted curve at half-maximal effect; % is scaled to controls: 0 for no effect and ±100 for the full control effect
The depositor's hits bear a star; ? = inconclusive; / = no result shown; + = active, no number; [ ] = dose if it differs, or a comment. This is a sample that favours compounds with a hit; in the whole collection about 13% have one here.

SMILES	HCV inhibitor	FMDV antiviral	Shiga inhibitor	LASV entry inh	CHX counter	MARV entry inh
COc1ccc(C(=O)C2CCCN(Cc3cnc(C)s3)C2)cc1OC (stereo not given)	-2.6%	-7.7%	-13.1	7.6%	-1.0	1.0%[46.1 µM]
Cc1ccc(S(=O)(=O)N2CCCc3cc(NS(=O)(=O)c4ccccc4)ccc32)cc1	/	0.9%	/	10µM*	/	/
C=Cn1cc[n+](CC(=O)c2ccc(Cl)cc2)c1	15.1%	-26.1%	/	27.2%	-4.2	3.8%
Cc1ccc(N=Cc2c(O)[nH]c3ccccc23)c([N+](=O)[O-])c1	1.0%	0.0%	63.8*	?	22.2*	?
N#Cc1ccc(-c2ccc(OCC(O)Cn3nnc4ccccc43)cc2)cc1 (stereo not given)	?	28.2µM*	-2.5	1.3%	2.0	?
COc1ccc(-c2n[nH]c3c2C(c2ccc(O)cc2)N(c2ccc(Br)cc2)C3=O)cc1 (stereo not given)	/	31.6µM*	/	-0.6%[46.1 µM]	/	-8.2%[46.1 µM]
COc1cc(NS(=O)(=O)c2ccc3[nH]c4c(c3c2)CCCCCC4)cc(OC)c1	/	47.0%	/	?	/	/
CC1CCOC(c2coc3ccccc3c2=O)O1 (stereo not given)	14.0%	9.0%	54.0*	?	58.7*	?
O=C(COc1ccccc1F)NCCc1ccc2c(c1)OCCO2	-13.5%	7.0%	/	13.2%[46.1 µM]	/	?
COc1cc2oc(=O)cc(-c3ccc(-c4ccc(N(C)C)cc4)cc3)c2c(OC)c1OC	-21.7%	-9.1%	+	/	64.4*	/
C=CCN(C(=O)Cc1cccs1)c1nc(-c2ccc(S(C)(=O)=O)cc2)cs1	?	8.5%	72.8*	?	20.9*	?
Oc1ccccc1-c1csc(-c2ccccc2)n1	?	25.9%	158.5*	5.9%	75.0*	?
O=C(Cc1cccs1)Nc1nc(-c2ccccc2)cs1	?	?	28.6	1.64µM*	9.9	?
CC(=O)c1ccc(OCc2cc(C(=O)N(C)Cc3ccccn3)no2)cc1	/	9.2%	52.0*	?	62.2*	10.2%
COCCCNCCCCSc1ccc(Cl)cc1	12.6µM*	-8.5%	-6.2	?	-2.3	?
COc1ccc(NC(=O)CSc2nc3c(c(=O)n2-c2ccc(F)cc2)SCC3)c(OC)c1	?	-16.6%	-6.5	-2.6%	-1.5	-22.4%[46.1 µM]
COc1ccc(-c2sc3ccccc3c2-c2ccc(OCCN3CCCCC3)cc2)cc1	16.7%	-27.7%	/	/	/	/
NC1=C(c2ccc([N+](=O)[O-])cc2)C(=O)CO1	3.8%	3.7%	-61.9	0.1%	11.8	13.7%[46.1 µM]
COc1cnn(-c2cccc(Cl)c2)c(=O)c1Cl	4.0%	-4.1%	/	/	/	/
Cc1oc2c(c1C(=O)NCc1cc(C(=O)O)co1)CCCC2	14.8%	-14.5%	-14.2	20.7%	-2.4	-1.5%
COc1ccc(/C=N/Nc2ncc(-c3ccccc3)cn2)c(OC)c1	3.0%	-12.8%	18.4	-15.6%	-2.3	-26.8%
O=C(c1ccc2c(=O)n3c(nc2c1)CCCCC3)N1CCN(c2ccccc2F)CC1	0.7%	-14.8%	-3.1	/	1.1	/
COc1ccc2cc(C(=O)C3CCCN(Cc4cnc(C)s4)C3)ccc2c1 (stereo not given)	11.2µM*	0.0%	-4.7	?	5.3	-36.2%[46.1 µM]
Cc1cccc(N2CCN(C(=O)C3CCN(C(=O)c4cc5sccc5n4C)CC3)CC2)c1C	/	?	/	/	/	-19.1%[46.1 µM]
Cn1nc(OC(=O)Nc2ccccc2)cc1C(F)(F)F	/	/	37.2*	/	27.9*	-1.9%
SMILES	HCV inhibitor	FMDV antiviral	Shiga inhibitor	LASV entry inh	CHX counter	MARV entry inh
COc1ccccc1C(=O)Nc1nc2cc3c(cc2s1)OCO3	0.6%	19.4%	89.6*	/	54.9*	/
CNC(=S)N/N=C(\C)c1ccc(N2CCOCC2)cc1	-15.3%	37.1%	85.0*	/	60.6*	/
Cc1ccc(OCCSc2ncccn2)c(C)c1	-11.1%	6.7%	96.0*	10µM*	49.2*	?
Cc1cc(C)nc(N/N=C/c2sccc2C)n1	-25.4%	62.1%	77.3*	0.9%	25.9*	?
COCc1c(C(=O)NC2CCCCCC2)oc2ccccc12	1.4%	27.7%	62.3*	-0.1%[46.1 µM]	21.9*	-1.7%[46.1 µM]
O=C(NC(Cc1ccccc1)C(=O)O)/C(=C/c1ccc(Cl)cc1)NC(=O)c1ccccc1 (stereo not given)	17.2%	-19.4%	4.4	/	-3.8	/
Cc1cc(C)n(CC(C)NC(=O)CCc2nnc(CCc3ccccc3)o2)n1 (stereo not given)	-2.2%	18.0%	2.8	-7.8%	5.3	11.2%[46.1 µM]
CCCN1CNc2c(c(=O)[nH]c(=S)n2CCc2ccccc2)C1	-28.1%	-13.5%	-6.8	4.7%	7.2	-1.7%[46.1 µM]
COc1ccc(-c2noc(CSc3ccccc3)n2)cc1OC	?	26.7%	66.5*	8.2%	39.4*	4.4%
Cc1ccc(C(=O)N2CCN(c3ccccn3)CC2)cc1	4.5%	3.1%	1.9	/	-2.7	/
CC(NCc1ccc(OCc2ccc(Cl)cc2)cc1)C(O)c1ccccc1 (stereo not given)	10µM*	-24.9%	-3.9	?	-2.0	12.6µM*
CCCCOc1ccc(CN2CCSCC2)cc1	13.4%	26.2%	42.1*	/	29.5*	/
CCOc1cc(S(=O)(=O)N(Cc2ccccc2)Cc2ccccc2)c(OCC)cc1-n1cnnn1	/	-8.9%	-10.5	-52.8%[14.3 µM]	-2.1	20.6µM*
Cn1c(SCC(=O)c2ccccc2)nnc1-c1ccncc1	4.5%	8.8%	-4.1	10.6%	-2.7	-0.2%[46.1 µM]
O=C(/C=C/c1ccco1)Nc1ccc(S(=O)(=O)N2CCOCC2)cc1	3.55µM*	4.7%	5.3	-15.1%	-1.6	4.2%
COc1ccc(N(CC(=O)Nc2ccc(C(N)=O)cc2)S(=O)(=O)c2ccc(C)c([N+](=O)[O-])c2)cc1	?	-5.1%	12.0	-14.3%	1.0	?
N=c1c2c3c(sc2nc2n1CCCCC2)CCCCC3	?	24.4%	73.3*	15.4%	31.7*	?
Cc1cccc(NC(=O)CSc2ccc(-c3ccco3)nn2)c1	?	?	17.3	0.4%	19.8*	-6.1%
CN(C)c1ccc(/C=C/C=C/c2sc3ccccc3[n+]2C)cc1	?	39.8µM*	-8.8	?	1.9	?
CCn1c2c(c(=N)c3c1CCC3)CCCC2	-16.4%	-24.2%	-3.8	16.3%[46.1 µM]	-1.5	?
Oc1ccc2c(c1)C1CCCC1(N1CCOCC1)O2 (stereo not given)	-23.2%	12.2%	9.9	13.5%	9.0	22.1%
CCOC(=O)C1=C(COC(=O)/C=C/c2ccccc2Cl)NC(=O)NC1C (stereo not given)	7.4%	5.3%	55.7*	12.9%	48.9*	16.0%
Cn1c(N)c(C(=O)N/N=C/c2ccccc2)sc1=S	-7.7%	4.6%	-4.3	-2.3%	-0.6	?
NCCCC(=O)N1c2ccccc2Sc2ccc(Cl)cc21	5.01µM*	-22.8%	-6.5	0.708µM*	-1.0	?
CC1=NCCN1S(=O)(=O)c1c(C(C)C)cc(C(C)C)cc1C(C)C	-4.9%	39.0%	2.1	?	-5.0	?
CN(C)CC(=O)N1c2ccccc2Sc2ccc(Cl)cc21	?	-10.5%	-16.1	0.8%	1.2	-18.1%[46.1 µM]
Cc1ccc2nc(NNC(=O)c3ccc4c(c3)OCCO4)sc2c1	2.2%[8.37 µM]	-1.4%	-5.3	1.2%	8.6	13.5%

Compound activity (PubChem BioAssay)
